# Rab9 promoter act = activators of Rab9 promoter. Huh7 Rab9 promoter-luciferase reporter, luminescence, 24 h. Potency, µM (top dose mostly 9.22 µM), for the others: at the top dose activation, negative = inhibition, most hits filed as activators. AID 485297. hit rate 2.8% among 320,000; further: % of control where 0% means no effect; nearly all actives have a fitted effect of over 60% in size
#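 Measured in stably transfected Huh7 cells bearing a Rab9 promoter–luciferase construct: 24 h compound treatment at 37 °C, followed by luminescence detection.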
# FLuc counter = inhibits or activates purified firefly luciferase, miR-21 counter-screen | Potency, µM (top dose mostly 57.5 µM), inactives show top-dose activity change, negative = inhibition, actives largely listed as inhibitors | P08659 | purified FLuc, Km substrates, luminescence inhibition | AID 588342 | hit rate 6.9% among 360,000;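 further: plate controls were vehicle for no effect and reference inhibitor for full effect; nearly all actives have a fitted effect of over 55% in size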
# Target sequence (P08659 whole entry, looked up): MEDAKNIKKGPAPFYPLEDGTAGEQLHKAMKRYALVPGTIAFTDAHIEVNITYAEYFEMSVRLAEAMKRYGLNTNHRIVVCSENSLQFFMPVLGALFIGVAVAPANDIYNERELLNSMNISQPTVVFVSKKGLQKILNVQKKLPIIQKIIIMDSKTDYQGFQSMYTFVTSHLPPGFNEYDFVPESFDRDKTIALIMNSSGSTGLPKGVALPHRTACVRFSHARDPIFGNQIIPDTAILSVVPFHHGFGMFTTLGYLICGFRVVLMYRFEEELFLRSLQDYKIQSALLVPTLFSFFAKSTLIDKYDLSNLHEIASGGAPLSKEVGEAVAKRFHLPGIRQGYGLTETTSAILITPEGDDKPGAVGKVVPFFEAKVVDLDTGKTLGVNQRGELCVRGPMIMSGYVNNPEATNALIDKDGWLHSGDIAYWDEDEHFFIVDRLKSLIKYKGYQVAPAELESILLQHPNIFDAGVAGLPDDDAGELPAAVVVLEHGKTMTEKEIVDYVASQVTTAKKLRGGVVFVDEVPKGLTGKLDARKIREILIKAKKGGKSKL
#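 Purified P. pyralis luciferase (10nM final) with 10uM D-luciferin and 10uM ATP (Km levels) in 50mM Tris acetate pH 7.5, 10mM Mg acetate, 0.01% Tween-20, 0.05% BSA; qHTS 6-point titration, ~60 µM downward; luminescence read.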
# NPC1 promoter act = activators of NPC1 promoter; Huh7 NPC1 promoter luciferase reporter, 24 h; Potency, µM (titrated, usually from 9.22 µM), for the others: at the top dose activation, most hits filed as activators; hit rate 2.4% among 320,000; AID 485313; further: % of control where 0% means no effect; nearly all actives have a fitted effect of over 60% in size
#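 Compounds in DMSO were transferred onto Huh7 NPC1-luciferase reporter cells pre-incubated 2 h; after 24 h at 37 °C, Amplite reagent was dispensed and luminescence recorded 10 min later.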
# SMN2 splice enh = increases expression of the SMN2 splice variant | hit rate 2.8% among 210,000 | AID 1458 | HEK293 SMN2-luciferase splicing reporter, luminescence, 30-36 h | Potency, µM (top dose mostly 46.1 µM), inactives show at the top dose activity change, positive = activation, actives largely listed as activators; further: % of control where 0% means no effect; nearly all actives have a fitted effect of over 55% in size
#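 HEK293 cells carry an SMN2 minigene-luciferase reporter in which exon 7 inclusion puts luciferase in frame. Cells were seeded at 2000 cells/well, attached for 10-12 hours, then exposed to compounds for 30-36 hours at 37C before ONE-Glo luminescence.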
# ELG1 genotoxic = inducers of genotoxicity in HEK293T ELG1-luciferase cells; Potency, µM (series often up to 46 µM), without a hit: at the highest dose activity change, positive = activation, usual class: activators; hit rate 1.3% among 330,000; HEK293T ELG1-luciferase reporter, luminescence, 16 h; AID 504466; further: % of control where 0% means no effect; nearly all actives have a fitted effect of over 60% in size
#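 Screening used a luciferase reporter fused to human ELG1 in HEK293T cells. Luminescence was read on a CCD plate imager after 16 hr exposure and 30 min ONE-Glo incubation.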
# * hit, by the source's call; ? = inconclusive; . = no result given; [ ] = dose if it differs, or a comment. Hits are enriched below; roughly 7.4% of the tested compounds scored in any of these assays. The call rests on the fitted dose curve; in most records, active means well fitted curve in the direction sought with a large enough effect; inconclusive means small, poorly fitted or top-dose-only effect, or another doubt; inactive means no such curve, though single readings can be large; an effect the other way counts as inactive or inconclusive. Potency means the concentration at half of the fitted maximal effect.
SMILES,Rab9 promoter act,FLuc counter,NPC1 promoter act,SMN2 splice enh,ELG1 genotoxic
Nn1c(COc2ccc(Cl)cc2)nc2ccccc2c1=O,?,?,?,14µM*,?
CC(C)Cc1cc(C(=O)Nc2sc3c(c2C#N)CCCC3)no1,5%,?,-1%,-7%,3%
Cc1nc2nc(NC(=O)c3cccc(Cl)c3)[nH]n2c(=O)c1Cc1ccccc1,.,?,.,1%,.
Cc1cccc2c(N=Nc3ccccc3)c(O)[nH]c12,2µM*,1.5µM*,1.4µM*,.,5.2µM*
O=C(NCc1cccs1)C1CC(c2ccc(Cl)cc2)=NO1 (stereo unspecified),3%,?,5%,.,10%
CCOc1ccc(CN(C(=O)c2cc3ccccc3oc2=O)C2CCS(=O)(=O)C2)cc1 (stereo unspecified),3.2µM*,12µM*,?,.,?
CS(=O)(=O)N(CC(=O)N/N=C/c1cccc2c1OCCO2)c1ccccc1Br,2%,0%,1%,-10%,-1%
COc1cccc(NC(=O)C2CCC(CNS(=O)(=O)c3csc(C(N)=O)c3)CC2)c1 (stereo unspecified),.,-2%,.,.,.
COc1ccc(OC)c(NC(=O)CS(=O)(=O)Cc2nc(-c3ccc(C)cc3)oc2C)c1,.,-13%,.,4%,.
COc1ccc(CCNc2ncnc3c2cnn3-c2ccc(F)cc2)cc1,.,-16%,.,.,.
COc1cc(C(=O)Nc2ccc(Cl)c(-c3nc4ncccc4o3)c2)cc(OC)c1OC,.,1%,.,-8%,.
CC(=O)NC1C(O)C[C@@](O)(C(=O)O)OC1[C@@H](O)C(O)CO (stereo partly specified),.,.,.,-5%,.
Clc1cccc(N2CCN(c3nc4ccccc4c4nc(-c5ccccc5)nn34)CC2)c1,.,0%,.,-6%,.
Cn1cc(C(=O)Nc2ccccn2)c(=O)c2ccccc21,?,15µM*,?,.,?
C/C(=N\Nc1cccc(C(=O)O)c1)c1ccc(Cl)s1,2.8µM*,11µM*,3.2µM*,.,?
N/C(=N\OC(=O)c1ccc2ccccc2c1)c1cccc([N+](=O)[O-])c1,12%,1.9µM*,26%,14%[1.84 µM],?
COc1ccc(/C=N/Nc2ncc(Br)cn2)c(OC)c1,?,2.7µM*,9%,22µM*,7.3µM*
CCC(=O)N/C(N)=N/c1nc(C)c2cc(OC)ccc2n1,23%,11µM*,-1%,?,10µM*
Cc1c(/C=N\NC(=O)c2ccc([N+](=O)[O-])cc2)cnn1C,2%,-17%,1%,0%,1%
O=C1COc2ccc(-c3csc(NCC4CCCO4)n3)cc2N1 (stereo unspecified),27%,17µM*,5%,-24%,11%
CCOC(=O)c1ccc(NC(=O)C(CC)Sc2nc3ccncc3[nH]2)cc1 (stereo unspecified),.,3%,.,6%,.
CCn1c(SCC(=O)c2ccccc2)nnc1-c1cnccn1,?,21µM*,?,?,16µM*
O=C(c1cc(C(F)(F)F)cc(C(F)(F)F)c1)N1CCC[C@@]2(CCN(Cc3ccncc3)C2)C1,.,.,.,-3%,.
Cn1cc(SCC(=O)N2CCOCC2)c2ccccc21,18%,-6%,16%,22%,?
Cc1cn2c(=O)cc(COC(=O)c3cccc(NC(=O)c4ccc(C(C)(C)C)cc4)c3)nc2s1,.,0.76µM*,.,.,.
SMILES,Rab9 promoter act,FLuc counter,NPC1 promoter act,SMN2 splice enh,ELG1 genotoxic
CC(C)Oc1cccc(-c2cc(C(=O)N3CCN(c4ncccn4)CC3)c3ccccc3n2)c1,17%,1.3µM*,24%,29%,-12%
COc1ccc(NC(=O)NC2CCCCCCC2)cc1,1.4µM*,6µM*,0.89µM*,.,9.2µM*
Nc1cccn2c(-c3ccc(Cl)cc3)cnc12,3.5µM*,2.7µM*,?,11µM*,?
Cc1sc2ncn(CC(=O)N3CCN(c4ccccc4)CC3)c(=O)c2c1S(=O)(=O)N1CCN(c2ncccn2)CC1,.,-7%,.,2%,.
CCOc1ccc2nc(NC(=O)CSc3nc(SC)ns3)sc2c1,?,24µM*,22%,?,18%
COc1cccc(NC(=O)CNC(=O)c2ccc(OC)c(OC)c2)c1,-4%,-1%,9%,1%,0%
CCOc1ccc2nc(NS(C)(=O)=O)sc2c1,1%,17µM*,7%,14µM*,?
COc1ccc(C2C(C(=O)Nc3ccc(C)cc3C)=C(C)Nc3nc4ccccc4n32)c(OC)c1 (stereo unspecified),.,3%,.,-21%,.
COc1ccc(CN(C(=O)c2cc3ccccc3oc2=O)C2CCS(=O)(=O)C2)cc1OC (stereo unspecified),?,19µM*,4µM*,?,?

# Screening results (PubChem)
